From PubChem BioAssay (NCI)
About 79,000 compounds went through this panel and 15% of them were active in at least one assay; those are over-represented in the sample as a whole. Calls of active or inactive are those of the source. No stated cut-off is given here; in the data, active means growth inhibition above about 70%; inactive means the rest.

Tests used:
[1] = NCI Yeast Anticancer Drug Screen. Data for the rad52 strain (AID 147);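 further: 0% = growth of vehicle-treated control cultures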; settings: S. cerevisiae rad52 mutant growth inhibition, stronger effect = higher value
Summary of the method: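 Yeast strain carrying a DNA damage repair alteration was exposed to test compounds. Growth inhibition was measured relative to vehicle-treated controls.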

[2] = NCI Yeast Anticancer Drug Screen. Data for the wt1 strain (AID 149);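 further: 0% = growth of vehicle-treated wt1 cultures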; settings: S. cerevisiae wt1 strain (SPY 50644) growth inhibition, stronger effect = higher value
Summary of the method: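 Growth inhibition read against vehicle controls after compound exposure of the wt1 yeast strain.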

[3] = NCI Yeast Anticancer Drug Screen. Data for the rad50EPP+ strain (AID 151);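 further: 0% = growth of vehicle-treated control cultures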; settings: S. cerevisiae rad50 mutant strain, stronger effect = higher value
Summary of the method: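 Yeast strain carrying rad50 alteration (rad50EPP+) exposed to compounds; growth inhibition measured relative to vehicle-treated controls.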

[4] = NCI Yeast Anticancer Drug Screen. Data for the mgt1 strain (AID 153); settings: S. cerevisiae mgt1 mutant growth inhibition, stronger effect = higher value
Summary of the method: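 Yeast mgt1 strain (DNA repair/cell-cycle alteration panel) exposed to compounds; growth inhibition measured relative to vehicle-treated controls.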

[5] = NCI Yeast Anticancer Drug Screen. Data for the rad50 strain (AID 155);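 further: 0% = growth of vehicle-only cultures of the same strain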; settings: S. cerevisiae rad50 strain growth inhibition, stronger effect = higher value
Summary of the method: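 Readout: growth inhibition relative to vehicle-treated cultures. Compound exposure was carried out in a genetically defined yeast strain deficient in DNA damage repair.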

[6] = NCI Yeast Anticancer Drug Screen. Data for the mec2-1 strain (AID 157); settings: S. cerevisiae mec2-1 strain, stronger effect = higher value
Summary of the method: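 mec2-1 yeast strain, carrying an alteration in DNA damage repair or cell cycle control, was exposed to compounds; growth inhibition was measured relative to vehicle-treated controls.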

[7] = NCI Yeast Anticancer Drug Screen. Data for the rad14 strain (AID 159);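 further: 0% = growth of vehicle-treated control cultures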; settings: S. cerevisiae rad14 strain growth inhibition, stronger effect = higher value
Summary of the method: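 Growth inhibition vs vehicle controls; genetically altered yeast strain (DNA damage repair defect) treated with test compounds.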

[8] = NCI Yeast Anticancer Drug Screen. Data for the sgs1 mgt1 strain (AID 161);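 further: 0% = growth of cultures given vehicle only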; settings: S. cerevisiae sgs1 mgt1 strain, stronger effect = higher value
Summary of the method: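 Compounds are added to genetically altered yeast, and growth is compared with cultures given vehicle alone to give percent inhibition.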

[9] = NCI Yeast Anticancer Drug Screen. Data for the CLN2oe strain (AID 163);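 further: 0% = growth of vehicle-only control cultures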; settings: S. cerevisiae CLN2oe strain, stronger effect = higher value
Summary of the method: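 Yeast cells carrying a defined cell-cycle control alteration were exposed to test compounds. Growth inhibition was scored against vehicle-treated control cultures.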

[10] = NCI Yeast Anticancer Drug Screen. Data for the cln2 rad14 strain (AID 165);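 further: 0% = growth equal to vehicle treated cultures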; settings: S. cerevisiae cln2 rad14 strain, stronger effect = higher value
Summary of the method: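 Yeast carrying cln2 and rad14 alterations (cell cycle control and DNA damage repair) were exposed to compounds. Growth inhibition was measured against vehicle-treated controls.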

[11] = NCI Yeast Anticancer Drug Screen. Data for the bub3 strain (AID 167); settings: S. cerevisiae bub3 mutant strain, stronger effect = higher value
Summary of the method: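 Readout: yeast growth inhibition, expressed relative to vehicle-only wells. The test organism is a mutant strain from a panel with lesions in DNA repair or checkpoint genes.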

[12] = NCI Yeast Anticancer Drug Screen. Data for the mlh1 strain (AID 171);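 further: 0% = growth of vehicle-treated control cultures of the same strain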; settings: S. cerevisiae mlh1 strain growth inhibition, stronger effect = higher value
Summary of the method: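 Yeast carrying a defined genetic alteration in DNA damage repair or cell cycle control were exposed to test compounds. Growth inhibition was measured relative to vehicle-treated controls.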

[13] = NCI Yeast Anticancer Drug Screen. Data for the sgs1 strain (AID 173);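 further: 0% = growth of vehicle-only control cultures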; settings: S. cerevisiae sgs1 mutant, stronger effect = higher value
Summary of the method: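 Yeast mutant strains carrying defined defects in DNA damage repair or cell cycle control were exposed to test compounds. Growth inhibition was scored against vehicle-treated controls.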

[14] = NCI Yeast Anticancer Drug Screen. Data for the mlh1 rad18 strain (AID 175); settings: S. cerevisiae mlh1 rad18 strain growth inhibition, stronger effect = higher value
Summary of the method: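 Growth inhibition of the yeast strain was measured after compound exposure and expressed relative to vehicle-treated controls. The strain carries defined defects in DNA damage repair.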

[15] = NCI Yeast Anticancer Drug Screen. Data for the rad18 strain (AID 177); settings: S. cerevisiae rad18 mutant growth inhibition, stronger effect = higher value
Summary of the method: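 Yeast carrying a defined DNA damage repair alteration were exposed to compounds. Growth inhibition was expressed relative to vehicle-treated controls.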

[16] = NCI Yeast Anticancer Drug Screen. Data for the wt2 strain (AID 169);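 further: 0% = growth of vehicle-treated yeast cultures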; settings: S. cerevisiae wt2 strain growth inhibition, stronger effect = higher value
Summary of the method: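 Yeast cells were exposed to test compounds, and growth inhibition was measured relative to vehicle-treated controls.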

[17] = at 5.0 µM (retest, dose inferred, filed as 0.5)
[18] = at 50.0 µM (retest, dose inferred, filed as 5.0)

Measured: growth inhibition

O=C1c2ccccc2-c2cc3ccccc3c(=O)n21
inactive: [1]; at 1.2 µM 32% | [1]; at 3.7 µM 64% | [2]; at 1.2 µM -21% | [2]; at 3.7 µM 0% | [2]; at 11.0 µM 31% | [2]; at 33.0 µM 58% | [2]; at 100.0 µM 51% | [3]; at 1.2 µM 41% | [4]; at 1.2 µM 12% | [4]; at 3.7 µM 2% | [4]; at 11.0 µM 37% | [5]; at 1.2 µM 32% | [5]; at 3.7 µM 64% | [5]; [17] 1% | [6]; at 1.2 µM 13% | [6]; at 3.7 µM 19% | [6]; [17] -14% | [6]; at 11.0 µM 48% | [6]; [18] 41% | [7]; at 1.2 µM 11% | [7]; at 3.7 µM 20% | [7]; at 11.0 µM 42% | [7]; at 33.0 µM 66% | [7]; at 100.0 µM 69% | [8]; [17] 9% | [8]; [18] 46% | [9]; at 1.2 µM 1% | [9]; at 3.7 µM 4% | [9]; at 11.0 µM 23% | [9]; at 33.0 µM 51% | [9]; at 100.0 µM 68% | [10]; [17] 22% | [10]; [18] 15% | [10]; at 50.0 µM 14.3% | [11]; at 1.2 µM 3% | [11]; at 3.7 µM 2% | [11]; [17] -2% | [11]; at 11.0 µM 10% | [11]; at 33.0 µM 68% | [11]; [18] 56% | [12]; at 1.2 µM 4% | [12]; at 3.7 µM 19% | [12]; at 11.0 µM 66% | [12]; at 100.0 µM 63% | [13]; at 1.2 µM 22% | [13]; at 3.7 µM 14% | [13]; at 11.0 µM 47% | [14]; [17] -13% | [14]; [18] 63% | [15]; at 1.2 µM -22% | [15]; at 3.7 µM -17% | [15]; at 11.0 µM 28% | [15]; at 33.0 µM 63% | [15]; at 100.0 µM 59%
active: [1]; at 11.0 µM 91% | [1]; at 33.0 µM 93% | [1]; at 100.0 µM 87% | [3]; at 3.7 µM 76% | [3]; at 11.0 µM 90% | [3]; at 33.0 µM 92% | [3]; at 100.0 µM 80% | [4]; at 33.0 µM 71% | [4]; at 100.0 µM 76% | [5]; at 11.0 µM 88% | [5]; at 33.0 µM 89% | [5]; [18] 92% | [5]; at 50.0 µM 91.7% | [5]; at 100.0 µM 84% | [6]; at 33.0 µM 70% | [6]; at 50.0 µM 85.3% | [6]; at 100.0 µM 77% | [8]; at 50.0 µM 81% | [11]; at 50.0 µM 84.5% | [11]; at 100.0 µM 72% | [12]; at 33.0 µM 74% | [13]; at 33.0 µM 76% | [13]; at 100.0 µM 77% | [14]; at 50.0 µM 81%

O=[N+]([O-])c1cn[n+]([O-])c2ccccc12
inactive: [1]; at 1.2 µM 33% | [1]; at 3.7 µM 59% | [2]; at 1.2 µM 0% | [2]; at 3.7 µM 16% | [2]; at 11.0 µM 34% | [3]; at 1.2 µM 61% | [4]; at 1.2 µM 10% | [4]; at 3.7 µM -5% | [4]; at 11.0 µM 33% | [5]; at 1.2 µM 14% | [5]; at 3.7 µM 58% | [5]; [17] 25% | [6]; at 1.2 µM 17% | [6]; at 3.7 µM 10% | [6]; [17] -31% | [6]; at 11.0 µM 52% | [7]; at 1.2 µM 21% | [7]; at 3.7 µM 43% | [8]; [17] 38% | [9]; at 1.2 µM 0% | [9]; at 3.7 µM 11% | [9]; at 11.0 µM 14% | [10]; [17] 7% | [11]; at 1.2 µM -1% | [11]; at 3.7 µM -12% | [11]; [17] -28% | [11]; at 11.0 µM 0% | [16]; at 1.2 µM -18% | [16]; at 3.7 µM 5% | [13]; at 1.2 µM 40%
active: [1]; at 11.0 µM 90% | [1]; at 33.0 µM 97% | [1]; at 100.0 µM 99% | [2]; at 33.0 µM 93% | [2]; at 100.0 µM 99% | [3]; at 3.7 µM 90% | [3]; at 11.0 µM 96% | [3]; at 33.0 µM 99% | [3]; at 100.0 µM 100% | [4]; at 33.0 µM 99% | [4]; at 100.0 µM 99% | [5]; at 11.0 µM 85% | [5]; at 33.0 µM 97% | [5]; [18] 97% | [5]; at 50.0 µM 89.3% | [5]; at 100.0 µM 99% | [6]; at 33.0 µM 97% | [6]; [18] 99% | [6]; at 50.0 µM 91.8% | [6]; at 100.0 µM 99% | [7]; at 11.0 µM 91% | [7]; at 33.0 µM 99% | [7]; at 100.0 µM 99% | [8]; [18] 99% | [8]; at 50.0 µM 90.3% | [9]; at 33.0 µM 84% | [9]; at 100.0 µM 99% | [10]; [18] 98% | [10]; at 50.0 µM 92% | [11]; at 33.0 µM 99% | [11]; [18] 99% | [11]; at 50.0 µM 89.5% | [11]; at 100.0 µM 99% | [16]; at 11.0 µM 75% | [16]; at 33.0 µM 100% | [16]; at 100.0 µM 99% | [13]; at 3.7 µM 71% | [13]; at 11.0 µM 84% | [13]; at 33.0 µM 98% | [13]; at 100.0 µM 98% | [15]; at 1.2 µM 92% | [15]; at 3.7 µM 93% | [15]; at 11.0 µM 95% | [15]; at 33.0 µM 98% | [15]; at 100.0 µM 99%
